Measured values: PubChem BioAssay
Where “and” joins values, the source holds several entries; their conditions need not be identical. Identical values can stand only once. Records with an inconclusive call do not appear. Calls of active or inactive are those of the source.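 Rule for the calls, unless noted: active = normalized viability below 100% at a tested concentration; inactive = the rest.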

Tests used:
[1] = viability loss in pontine glioma line – cell-based, SU-DIPG-XXV, MIPE5.0, CellTiter-Glo, qHTS, dose response (AID 1347065; cut-off not given, nearly all actives have AC50 up to about 26 µM;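 note: cells exposed to compound for 48 hours before ATP readout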); settings: CellTiter-Glo ATP luminescence
[2] = growth inhibition of DIPG cells – cell-based, MIPE4.0 library, CellTiter-Glo luminescence, qHTS (AID 1347066; cut-off not given, nearly all actives have AC50 up to about 30 µM;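 note: cells exposed to compound for 48 hours before readout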); settings: SU-DIPG-VI viability, CellTiter-Glo ATP luminescence
[3] = JHH-DIPG-1 glioma cell viability, MIPE5.0 library, CellTiter-Glo luminescence, qHTS (AID 1347067; cut-off not given, nearly all actives have AC50 up to about 26 µM;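 note: cells exposed to compound for 48 hours before readout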); settings: JHH-DIPG-1 glioma viability, CellTiter-Glo ATP luminescence
[4] = growth inhibition of DIPG cells – cell-based, MIPE5.0 library, qHTS (AID 1347068; cut-off not given, nearly all actives have IC50 up to about 30 µM;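 for IC50: cells exposed to compound for 48 hours before viability readout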); settings: SU-DIPG-XXV viability
[5] = viability loss with induced miR-34 in A549 – imaging, A549 dox-inducible miR-34, nuclei and caspase counts, primary screen (AID 1347080;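 active = compounds whose cell count with miR-34 switched on is under 0.7 times the count with it off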); settings: A549 miR-34 inducible, Hoechst nuclei count, 48 h
[6] = MELAS cybrid and Rieske KO viability enhancers – cell-based, MELAS cybrids, Rieske KO mouse fibroblasts, CellTiter-Glo, primary screen (AID 1508586;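 active = mean z-score across replicates of 1.96 or higher in either the MELAS or the Rieske mutant cell line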;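 note: z relative to plate mean and SD of compound and empty wells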); settings: low glucose
[7] = blockers of cellular phospholipid synthesis – cell-based, LOPAC library, screen 4, primary screen (AID 1347384; call rule not given here); settings: animal cells, phospholipid biosynthesis inhibition screen; at 10 µM
[8] = compounds altering HSF1 focus formation in cells – imaging, Selleck Cancer Library (AID 1347162; in the data active = plate-normalised HSF1 focus index below about 0.46); settings: human cells, HSF1 nuclear foci imaging, at 10 µM; SSMD: measured here: HSF1 foci SSMD mean; cell count: measured here: cell number; plate-normalised HSF1 focus index: stronger effect = lower value
[9] = drug combination growth inhibition, ovarian cancer – cell-based, oncology-focused library, rucaparib conditional, profiling panel (AID 1508598); settings: patient-derived ovarian cancer cells, CellTiter-Glo viability, 144 h, stronger effect = lower value
[10] = stronger effect = lower value, cell number ratio, induced over uninduced
[11] = measured here: relative caspase fold change +Dox/-Dox
[12] = measured here: total cells with miR-34 induction, stronger effect = lower value
[13] = measured here: total cells without miR-34 induction
[14] = MELAS cybrid survival, CellTiter-Glo 48 h, stronger effect = higher value
[15] = Rieske KO mouse fibroblast survival, CellTiter-Glo 72 h

COc1ccnc(CS(=O)c2nc3ccc(OC(F)F)cc3[nH]2)c1OC (stereo not drawn)
-0.32: z-score [6, 15]
12000 and 8980: cell count [5, 12]
inactive: outcome [1] | outcome [2] | outcome [3] | outcome [4] | fold change [5, 10] 0.948 and 0.839 | z-score [6, 14] 0.74
4.32 and 0.927: fold change [5, 11]
12600 and 10700: cell count [5, 13]

Cc1cnc(NC(=O)C2=C(O)c3ccccc3S(=O)(=O)N2C)s1
0.842 and 0.0996 and -0.732: z-score [6, 15]
inactive: outcome [1] | outcome [2] | outcome [3] | outcome [4] | outcome [7] | z-score [6, 14] -0.282 and 0.497 and -0.212

Cc1cc(C(C)(C)C)c(O)c(C)c1CC1=NCCN1
inactive: outcome [1] | outcome [2] | outcome [3] | outcome [4] | outcome [7] | z-score [6, 14] -0.371 and 0.43 and 0.93
0.698 and 0.504 and 0.891: z-score [6, 15]

O=C(O)c1cn(-c2ccc(F)cc2)c2cc(N3CCNCC3)c(F)cc2c1=O
inactive: outcome [1] | outcome [2] | outcome [3] | outcome [4] | fold change [5, 10] 0.867 and 0.86 | z-score [6, 14] 0.702 and 0.944
3.37 and 1.06: fold change [5, 11]
0.262 and 0.886: z-score [6, 15]
13400 and 10200: cell count [5, 13]
11600 and 8760: cell count [5, 12]

CCN1CCCC1CNC(=O)c1cc(S(=O)(=O)CC)c(N)cc1OC (stereo not drawn)
0.177 and 0.21: z-score [6, 15]
inactive: outcome [1] | outcome [2] | outcome [3] | outcome [4] | outcome [7] | z-score [6, 14] -0.415 and 0.449

CC1(C)NC(=O)N(c2ccc([N+](=O)[O-])c(C(F)(F)F)c2)C1=O
-0.252: z-score [6, 15]
inactive: outcome [1] | outcome [2] | outcome [3] | outcome [4] | outcome [7] | z-score [6, 14] 1.34

COC(=O)[C@@H]1[C@H]2C[C@H]3c4[nH]c5ccccc5c4CCN3C[C@@H]2CC[C@@H]1O
0.2 and -0.116: z-score [6, 15]
inactive: outcome [1] | outcome [2] | outcome [3] | outcome [4] | outcome [7] | z-score [6, 14] 0.194 and -0.872

Cc1cc2c(C(C)C)c(O)c(O)c(C=O)c2c(O)c1-c1c(C)cc2c(C(C)C)c(O)c(O)c(C=O)c2c1O
-10.3: SSMD [8]
5460: cell count [8]
inactive: outcome [7] | viability ([9]; at 0.000305 µM, OCI-C5x cells, with rucaparib 10 µM, 100% = cells with rucaparib alone) 113% | viability ([9]; at 0.000305 µM, OCI-C5x cells, without rucaparib) 130% | viability ([9]; at 0.000305 µM, OCI-P5x cells, without rucaparib) 103% | viability ([9]; at 0.00122 µM, OCI-C5x cells, with rucaparib 10 µM, 100% = cells with rucaparib alone) 115% | viability ([9]; at 0.00122 µM, OCI-C5x cells, without rucaparib) 120% | viability ([9]; at 0.00122 µM, OCI-P5x cells, without rucaparib) 104% | viability ([9]; at 0.00488 µM, OCI-C5x cells, with rucaparib 10 µM, 100% = cells with rucaparib alone) 119% | viability ([9]; at 0.00488 µM, OCI-C5x cells, without rucaparib) 131% | viability ([9]; at 0.00488 µM, OCI-P5x cells, without rucaparib) 108% | viability ([9]; at 0.0195 µM, OCI-C5x cells, with rucaparib 10 µM, 100% = cells with rucaparib alone) 113% | viability ([9]; at 0.0195 µM, OCI-C5x cells, without rucaparib) 134% | viability ([9]; at 0.0195 µM, OCI-P5x cells, with rucaparib 20 µM, 100% = cells with rucaparib alone) 101% | viability ([9]; at 0.0195 µM, OCI-P5x cells, without rucaparib) 112% | viability ([9]; at 0.0781 µM, OCI-C5x cells, with rucaparib 10 µM, 100% = cells with rucaparib alone) 110% | viability ([9]; at 0.0781 µM, OCI-C5x cells, without rucaparib) 123% | viability ([9]; at 0.0781 µM, OCI-P5x cells, with rucaparib 20 µM, 100% = cells with rucaparib alone) 108% | viability ([9]; at 0.0781 µM, OCI-P5x cells, without rucaparib) 116% | viability ([9]; at 0.313 µM, OCI-C5x cells, with rucaparib 10 µM, 100% = cells with rucaparib alone) 128% | viability ([9]; at 0.313 µM, OCI-C5x cells, without rucaparib) 144% | viability ([9]; at 0.313 µM, OCI-P5x cells, with rucaparib 20 µM, 100% = cells with rucaparib alone) 107% | viability ([9]; at 0.313 µM, OCI-P5x cells, without rucaparib) 113% | viability ([9]; at 1.25 µM, OCI-C5x cells, with rucaparib 10 µM, 100% = cells with rucaparib alone) 110% | viability ([9]; at 1.25 µM, OCI-C5x cells, without rucaparib) 148% | viability ([9]; at 1.25 µM, OCI-P5x cells, without rucaparib) 110% | viability ([9]; at 5 µM, OCI-C5x cells, with rucaparib 10 µM, 100% = cells with rucaparib alone) 130% | viability ([9]; at 5 µM, OCI-C5x cells, without rucaparib) 156% | viability ([9]; at 5 µM, OCI-P5x cells, without rucaparib) 106%
active: AC50 [1] 7.42 µM | AC50 [2] 8.33 µM | AC50 [3] 2.95 µM | IC50 [4] 23.5 µM | plate-normalised HSF1 focus index [8] 0.468 | viability ([9]; at 0.000305 µM, OCI-P5x cells, with rucaparib 20 µM, 100% = cells with rucaparib alone) 95.4% | viability ([9]; at 0.00122 µM, OCI-P5x cells, with rucaparib 20 µM, 100% = cells with rucaparib alone) 95.6% | viability ([9]; at 0.00488 µM, OCI-P5x cells, with rucaparib 20 µM, 100% = cells with rucaparib alone) 96.5% | viability ([9]; at 1.25 µM, OCI-P5x cells, with rucaparib 20 µM, 100% = cells with rucaparib alone) 95.9% | viability ([9]; at 5 µM, OCI-P5x cells, with rucaparib 20 µM, 100% = cells with rucaparib alone) 89.5%

CCCCCN(C)CCC(O)(P(=O)(O)O)P(=O)(O)O
inactive: outcome [1] | outcome [2] | outcome [3] | outcome [4] | outcome [7]

CC[N+](CC)(CC)CCOc1cccc(OCC[N+](CC)(CC)CC)c1OCC[N+](CC)(CC)CC
inactive: outcome [1] | outcome [2] | outcome [3] | outcome [4] | outcome [7] | z-score [6, 14] -0.318 and -0.405 and -0.918
0.619 and -0.334 and -0.59: z-score [6, 15]

N[C@@H](Cc1ccc(O)c(O)c1)C(=O)O
0.117 and -1.12: z-score [6, 15]
inactive: outcome [1] | outcome [2] | outcome [3] | outcome [4] | outcome [7] | z-score [6, 14] -0.394 and -0.26

COc1ccc2cc3[n+](cc2c1OC)CCc1cc2c(cc1-3)OCO2
6200 and 4750: cell count [5, 13]
0.259: z-score [6, 15]
5700 and 4440: cell count [5, 12]
active: AC50 [1] 18.6 µM | AC50 [2] 23.5 µM | AC50 [3] 18.6 µM
inactive: fold change [5, 10] 0.92 and 0.934 | z-score [6, 14] 0.0209
1.68 and 1.22: fold change [5, 11]

Cc1cn[nH]c1
0.844 and 2.49: fold change [5, 11]
10200 and 12000: cell count [5, 12]
0.0381: z-score [6, 15]
10200 and 13300: cell count [5, 13]
inactive: outcome [1] | outcome [3] | outcome [4] | fold change [5, 10] 0.994 and 0.902 | outcome [7] | z-score [6, 14] 0.667

O=C(O)/C=C/c1ccc(Cn2ccnc2)cc1
0.0439 and 0.14: z-score [6, 15]
inactive: outcome [1] | outcome [2] | outcome [4] | z-score [6, 14] -1.23 and 0.348

COC(=O)Nc1nc2ccc(Sc3ccccc3)cc2[nH]1
active: AC50 [1] 0.742 µM
-0.0455 and -0.127 and 1.14: z-score [6, 15]
inactive: outcome [2] | outcome [4] | z-score [6, 14] 1.35 and -2.36 and -2.06
